An excerpt weighted towards active compounds, which were near 1.5% of everything screened.
BCLXL inh – inhibitors of human Bcl-xL, primary screen, biochemical, fluorescence polarization, HTS | Bcl-2-like protein 1 (Homo sapiens), Q07817 | GST-Bcl-xL / FITC-Bim BH3 peptide fluorescence polarization | inhibition, % at 10.9 µM | 0.7% of 320,000 active | AID 2129, 2009;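 active = inhibition above the mean of all tested compounds plus 3 SD, cutoff set per campaign, cut at about 30% in these data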;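 note: 0% = DMSO wells and 100% = unlabeled Bim-BH3 peptide competitor; inhibitors lower millipolarization by displacing the labeled peptide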
MCL1-BIM inh – inhibitors of MCL1 binding to BIM-BH3, primary screen, biochemical, fluorescence polarization; Induced myeloid leukemia cell differentiation protein Mcl-1 (Homo sapiens), Q07820; GST-MCL1 / FITC-Bim-BH3 fluorescence polarization; inhibition, % at 10.9 µM; 0.68% of 320,000 active;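 active = inhibition above the mean inhibition of all tested compounds plus 3 SD, set per campaign, cut at about 40% in these data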;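 note: 0% = DMSO wells and 100% = unlabeled Bim-BH3 peptide control; higher means more loss of mP so more displacement of Bim peptide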
MEX-5 binding – MEX-5 zinc finger RNA-binding disruptors – biochemical, C. elegans, fluorescence polarization, MLPCN library, primary screen. Zinc finger protein mex-5 (Caenorhabditis elegans), Q9XUB2. MEX-5/FITC-TCR2 RNA binding; hits give low values. 0.38% of 300,000 active. activity score (negative = inhibition of binding), % at 10 µM;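 active = inhibition past about -25% in most replicates, and total fluorescence under double the plate's negative control median, limit read from the data; inconclusive = replicates evenly split on the limit, or fluorescence at least double controls; inactive = too little inhibition in most replicates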;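 note: 0% = DMSO and -100% = 5 µM competing unlabeled TCR2 RNA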
EBV gp42 block – Epstein-Barr virus gp42 inhibitors, primary screen, biochemical, uHTS, fluorescence polarization; Glycoprotein 42 (Epstein-Barr virus (strain AG876)), Q1HVG2; Fluorescence polarization binding assay, mP read-out; inhibition, % (tested at 21.74 µM); 0.42% of 220,000 active; AID 1085, 2008; in the data active = inhibition above about 50%
Target sequence (Q1HVG2 whole entry, looked up): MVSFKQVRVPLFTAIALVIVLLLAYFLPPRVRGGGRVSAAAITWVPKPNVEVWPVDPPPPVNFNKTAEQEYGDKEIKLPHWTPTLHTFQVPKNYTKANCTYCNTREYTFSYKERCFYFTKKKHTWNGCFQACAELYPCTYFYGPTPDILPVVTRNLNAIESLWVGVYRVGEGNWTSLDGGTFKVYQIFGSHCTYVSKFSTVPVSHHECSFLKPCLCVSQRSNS
E coli Lon inh – inhibitors of E. coli Lon protease, primary screen, biochemical, fluorescence polarization; P0A9M0; purified E. coli Lon protease; inhibition, % at 7.94 µM; 0.42% of 360,000 active; AID 602123, 2011; in the data active = inhibition above about 13%, passing the limit was not always enough;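 note: 0% = enzyme with probe and DMSO and 100% = no enzyme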
GLD-1 TGE inh – GLD-1/TGE RNA complex disruptors, primary screen, biochemical, fluorescence polarization | purified GLD-1 + fluorescein TGE RNA | inhibition, % at 5.96 µM | 0.44% of 320,000 active | AID 2280, 2010;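 active = percent inhibition above a per-plate cutoff, the plate mean of test compounds plus 3 SD, cut at about 30% in these data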;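 note: 0% = DMSO wells with GLD-1 and probe and 100% = wells lacking GLD-1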
Target sequence (Q17339 whole entry, looked up): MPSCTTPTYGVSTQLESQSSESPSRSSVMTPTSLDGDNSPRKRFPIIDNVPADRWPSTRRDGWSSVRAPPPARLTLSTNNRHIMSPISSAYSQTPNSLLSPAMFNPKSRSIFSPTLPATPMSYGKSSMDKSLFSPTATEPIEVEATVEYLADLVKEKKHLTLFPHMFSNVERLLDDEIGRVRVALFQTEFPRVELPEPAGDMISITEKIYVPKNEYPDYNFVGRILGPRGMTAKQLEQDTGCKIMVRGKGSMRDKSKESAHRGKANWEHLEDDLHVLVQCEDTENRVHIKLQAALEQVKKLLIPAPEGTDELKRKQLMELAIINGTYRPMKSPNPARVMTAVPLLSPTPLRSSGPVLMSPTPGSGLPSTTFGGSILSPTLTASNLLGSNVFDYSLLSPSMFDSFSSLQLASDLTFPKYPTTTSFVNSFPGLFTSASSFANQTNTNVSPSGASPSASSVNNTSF
An asterisk follows results filed as active; ? = inconclusive; nt = no result shown.

SMILES	BCLXL inh	MCL1-BIM inh	MEX-5 binding	EBV gp42 block	E coli Lon inh	GLD-1 TGE inh
O=C1OCC/C1=C1/NCCNC1=O	nt	nt	nt	nt	-0.3	nt
Cc1ccn2c(CNCc3cnn(C)c3)c(C(=O)N3CCCCCC3)nc2c1	67.0*	-0.4	nt	nt	1.7	-0.6
COc1ccc(NC(=O)Nc2ccc(F)cc2)cn1	20.1	24.0	-1.7	nt	7.5	11.2
Cc1ccc2cc(/C=C3\N=C(c4ccccc4)OC3=O)c(N3CCOCC3)nc2c1	-3.7	-11.8	-33.8*	157.5*	nt	0.2
CC1(c2nnnn2Cc2ccccc2)CCC(=O)N1Cc1cccnc1 (centres undefined)	nt	nt	nt	nt	2.4	nt
COc1ccc(N/C=C/C(=O)c2ccc3c(c2)OCO3)cc1OC	1.9	-6.7	-34.1*	-7.2	-3.8	-8.5
CC1CCN(C(=O)/C(=C/c2ccccc2Cl)c2ccccc2)CC1	5.9	6.1	-0.3	-7.0	-5.8	0.2
CNC(=O)c1c(NC(=O)c2ccc(S(=O)(=O)N3CCCCC3C)cc2)sc2c1CCN(C)C2 (centres undefined)	0.5	-1.6	-26.2*	nt	-15.9	-4.1
O=c1c(/C=N/Nc2ccccc2)c(Sc2nnnn2-c2ccccc2)nc2ccccn12	nt	nt	nt	152.4*	-130.4	nt
Cc1ccn(CCNC(=O)C2CCC(=O)N(CCc3ccc(Cl)cc3)C2)n1 (centres undefined)	2.6	7.2	2.3	nt	-0.8	1.7
CCN(CC)c1ccc(/C=C/c2cc(-c3ccccc3)c3ccccc3n2)cc1	30.4*	30.8	3.1	68.3*	-332.6	-140.6
CCOC(=O)c1c(C)[nH]c(C(=O)CC(=O)OC)c1C	-5.8	-10.8	2.1	-8.2	-0.8	-1.7
COc1ccc2nc(SCC(=O)Nc3nonc3C)[nH]c2c1	0.0	-5.0	-32.0*	-8.3	-6.5	-1.9
CCCCn1c(O)c(/C=C2\C=Nc3ccccc32)c(=O)[nH]c1=O	-11.0	-10.8	-30.9*	nt	-124.7	-18.1
COc1cc(/C=C2/S/C(=N/S(=O)(=O)c3ccccc3)NC2=O)c([N+](=O)[O-])cc1OC	39.9*	46.2*	-4.6	-9.9	-0.3	20.1
CC1(C)CC(=O)C=C(c2cccc(O)c2)C1=O	5.3	5.7	nt	nt	-3.4	3.5
O=[N+]([O-])c1ccc(-c2ccc(C=Nc3cccc4ccccc34)o2)cc1	-3.2	-8.8	0.9	-16.1	-1.7	25.4
O=C(c1cc2sccc2n1Cc1ccc(F)cc1)N1CCN(c2nc3ccccc3s2)CC1	78.5*	5.5	-0.4	-14.4	9.8	-3.0
CCC(C)Nc1nc(OCC(F)(F)F)nc(OCC(F)(F)F)n1 (centres undefined)	2.2	-0.3	-0.5	2.9	2.4	2.6
CCOc1ccc(N=Nc2c(=O)[nH]n3c(=O)cc(C)[nH]c23)cc1	11.8	8.1	-51.0*	-22.6	-33.9	-13.3
CC1CCN(c2nc3ccccc3nc2C(C#N)C(=O)NC2CCCCC2)CC1 (centres undefined)	-0.8	-5.9	-28.8*	nt	nt	-3.3
Cc1cccc(N2CCN(S(=O)(=O)c3c(C)[nH]c(C)c3C(=O)N3CCCC3)CC2)c1C	29.2	33.6	-0.9	nt	2.7	30.7*
CN(C)c1ccc(NC(=O)C(=O)C2C(=O)Nc3ccccc32)cc1 (centres undefined)	5.0	3.4	-2.5	-12.8	5.2	1.0
O=C(CN1C(=O)CCC1=O)Nc1ccc(Cc2ccc(NC(=O)CN3C(=O)CCC3=O)cc2)cc1	3.1	5.2	-0.1	7.2	1.9	2.1
COC(=O)C1=C(C)N(c2ccccc2)/C(=C/c2ccco2)C1=O	7.5	11.2	-28.4*	-12.7	-5.5	5.3
SMILES	BCLXL inh	MCL1-BIM inh	MEX-5 binding	EBV gp42 block	E coli Lon inh	GLD-1 TGE inh
COc1ccccc1NC(=O)c1sc2nc(Cc3ccccc3)cc(C(F)(F)F)c2c1N	-5.6	-9.6	-143.4*	73.9*	-5.7	-5.0
CCCc1c(-c2ccc(O)cc2)nn(-c2ccc(O)cc2)c1-c1ccc(O)cc1	4.5	1.3	2.0	-10.2	2.0	8.1
CCOc1ccc(N/C=C/C(=O)c2ccc(OC)cc2)c([N+](=O)[O-])c1	4.5	2.3	-0.8	58.9*	1.8	4.0
COc1ccc(NC(=O)c2ccc(-n3cnnn3)cc2)c([N+](=O)[O-])c1	0.6	0.7	2.7	nt	-4.4	-8.0
CC(Sc1nc(N2CCOCC2)c2c(c1C#N)CC(C)(C)OC2)C(=O)O (centres undefined)	31.3*	-5.3	0.2	nt	-18.3	-10.2
O=[N+]([O-])c1ccc(O)c2cccnc12	43.9*	47.8*	-4.2	31.1	9.3	13.3
COc1ccc(OC)c2cc3ccccc3cc12	nt	nt	nt	nt	42.9	nt
CCC(Oc1ccccc1)C(=O)Nc1ccccn1 (centres undefined)	1.6	5.6	-34.6*	6.6	-1.1	0.8
CCCC(C(=O)Nc1cc(S(=O)(=O)N2CCOCC2)ccc1OC)c1ccccc1 (centres undefined)	4.5	1.4	1.6	nt	-18.9	1.9
O=C(Nc1nccs1)c1ccc(COc2ccccc2Cl)o1	4.5	8.8	-4.5	1.4	3.5	1.4
COc1ccccc1N1CCN(C(=O)Cn2nc3n(C)c4ccccc4n3c(=O)c2=O)CC1	2.0	16.2	1.0	-18.9	nt	31.0*
C=CCn1c(O)c(N=NC(=O)CNC(=O)/C=C/c2ccco2)c2ccccc21	9.5	28.6	-1.3	62.2*	-9.6	-0.4
O=C(CNC(=O)c1ccccc1F)NCc1cccnc1	0.0	4.3	0.9	nt	-3.2	-2.4
CCN(CC)c1ccc(C=C2C(=O)OC(c3ccccc3)OC2=O)cc1 (centres undefined)	-5.8	-18.1	1.6	90.8*	-3.6	-4.1

Source: PubChem BioAssay
